Assay results published in article PMC4336329 (PLoS ONE, 2015).
Among all 310,000 compounds or so, about 14,000 (4.5%) showed an effect of 50% or more. Effects have a minus sign here. The full list was thinned out, with strong results kept by preference.

biological target: human ether-à-go-go-related gene (hERG) potassium channel (human, UniProt Q12809); assay: primary screen, population patch clamp on CHO cells stably expressing hERG; higher = less effect of the substance
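Further: peak tail current of the secondary pulse compared with the same well before compound.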

Sequence of human ether-à-go-go-related gene (hERG) potassium channel (Q12809 whole entry, looked up): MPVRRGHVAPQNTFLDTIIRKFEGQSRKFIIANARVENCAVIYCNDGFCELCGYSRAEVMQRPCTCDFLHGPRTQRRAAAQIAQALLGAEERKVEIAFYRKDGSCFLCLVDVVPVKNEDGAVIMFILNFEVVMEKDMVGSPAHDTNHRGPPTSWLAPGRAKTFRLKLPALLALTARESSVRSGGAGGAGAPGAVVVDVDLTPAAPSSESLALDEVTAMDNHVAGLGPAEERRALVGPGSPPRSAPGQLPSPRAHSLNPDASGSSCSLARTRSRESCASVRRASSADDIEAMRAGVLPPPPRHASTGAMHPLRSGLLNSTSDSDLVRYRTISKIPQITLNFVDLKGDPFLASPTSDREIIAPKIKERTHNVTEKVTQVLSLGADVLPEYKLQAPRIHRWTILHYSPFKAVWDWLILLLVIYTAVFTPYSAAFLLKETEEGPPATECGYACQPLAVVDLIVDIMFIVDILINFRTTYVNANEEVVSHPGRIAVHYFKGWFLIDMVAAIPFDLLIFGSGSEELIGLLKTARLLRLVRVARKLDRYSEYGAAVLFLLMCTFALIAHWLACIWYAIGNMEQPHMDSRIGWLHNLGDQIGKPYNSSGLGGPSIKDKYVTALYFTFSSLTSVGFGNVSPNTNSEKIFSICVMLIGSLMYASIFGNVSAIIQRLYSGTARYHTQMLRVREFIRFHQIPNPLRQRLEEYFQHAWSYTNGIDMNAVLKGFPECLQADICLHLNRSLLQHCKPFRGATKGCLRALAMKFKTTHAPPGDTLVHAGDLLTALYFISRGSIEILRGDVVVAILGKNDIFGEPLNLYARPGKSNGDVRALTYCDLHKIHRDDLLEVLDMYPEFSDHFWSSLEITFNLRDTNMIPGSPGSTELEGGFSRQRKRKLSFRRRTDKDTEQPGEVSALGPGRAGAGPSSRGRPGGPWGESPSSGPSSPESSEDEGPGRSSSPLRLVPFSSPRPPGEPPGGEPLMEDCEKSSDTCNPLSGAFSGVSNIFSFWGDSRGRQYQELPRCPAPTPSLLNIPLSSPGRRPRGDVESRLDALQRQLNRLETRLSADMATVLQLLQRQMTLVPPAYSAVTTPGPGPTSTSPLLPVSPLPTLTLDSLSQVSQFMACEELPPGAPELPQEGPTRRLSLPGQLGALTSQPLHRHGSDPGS

For `O=C(CCC(F)(F)F)N1CCCC(N2CCN(c3cccc(Cl)c3)CC2)C1` (stereo not shown), which “hERG current change (%, negative = inhibition) at 10uM” value is on record?
Its value is -46.8%.

Which “hERG current change (%, negative = inhibition) at 10uM” value does the source give for `COC(=O)CC1c2cc(OC)c(OC)cc2CC(=O)c2cc(OC)c(OC)cc21` (stereo not shown) here?
The value was 6.73%.

How did the “hERG current change (%, negative = inhibition) at 10uM” value turn out when `COc1cccc(C(=O)NC2CC(C)(C)Cc3c2cnn3-c2cccc(F)c2)c1OC` (stereo not shown) was run?
Its value is -52.3%.

With `COc1ccc(C(=O)NCC(=O)NCC(=O)OCC(=O)c2ccc(C)cc2)cc1` as the compound, how does the “hERG current change (%, negative = inhibition) at 10uM” value read?
The value was 4.23%.

Which “hERG current change (%, negative = inhibition) at 10uM” value does the source give for `COC(=O)COc1ccc(S(=O)(=O)Nc2ccc(NC(C)=O)cc2)cc1C` here?
Its value is 19.8%.

With `COCC(=O)OC/C(O)=C(\C#N)c1nc2ccccc2[nH]1` as the compound, how does the “hERG current change (%, negative = inhibition) at 10uM” value read?
The value was 11%.

`CCN1CC(CN(C)Cc2cn(-c3ccc(C)cc3)nc2-c2ccc(F)cc2)CC1=O` (stereo not shown) was tested. Which “hERG current change (%, negative = inhibition) at 10uM” value did it give?
Its value is -35.1%.

Which “hERG current change (%, negative = inhibition) at 10uM” value does the source give for `CSCCC(NC(=O)c1ccc(Cl)cc1)C(=O)OCC(=O)N1CCCC1=O` (stereo not shown) here?
The value was -2.69%.

For `Cc1cc(O)ccc1N/C=C(\C#N)c1nc2ccccc2o1`, which “hERG current change (%, negative = inhibition) at 10uM” value is on record?
Its value is 10.2%.

Which “hERG current change (%, negative = inhibition) at 10uM” value does the source give for `Cc1nn(C)c(C)c1S(=O)(=O)N1CCCC(C(=O)NCCc2ccc(Cl)cc2)C1` (stereo not shown) here?
The value was -0.523%.

How did the “hERG current change (%, negative = inhibition) at 10uM” value turn out when `O=C1CC(O)(C(F)(F)F)Oc2c1ccc1ccccc21` (stereo not shown) was run?
The value was 7.95%.

For `O=C(NC1CCCCC1)C1CC(=O)N(CCc2ccccc2)C1` (stereo not shown), which “hERG current change (%, negative = inhibition) at 10uM” value is on record?
The value was -7.01%.

With `COCc1ccc(CN2CCCC(CO)(Cc3cccc(OC)c3)C2)o1` (stereo not shown) as the compound, how does the “hERG current change (%, negative = inhibition) at 10uM” value read?
Its value is -26.2%.

Which “hERG current change (%, negative = inhibition) at 10uM” value does the source give for `CCCCNCCCOc1cc(Cl)ccc1Cl.O=C(O)C(=O)O` here?
The value was -54.3%.

How did the “hERG current change (%, negative = inhibition) at 10uM” value turn out when `CC(=O)Nc1ccc(Sc2ncccc2C(=O)Nc2ccc(F)cc2)cn1` was run?
The value was 13.9%.

For `CC(=O)c1cccc(NC(=O)COC(=O)c2ccccc2C)c1`, which “hERG current change (%, negative = inhibition) at 10uM” value is on record?
The value was -14.4%.

`Cc1cccc(-n2nc(C(=O)c3ccco3)cc(-c3nc4ccccc4[nH]3)c2=N)c1` was tested. Which “hERG current change (%, negative = inhibition) at 10uM” value did it give?
The value was -65.7%.

With `CCOC(=O)N1CCN(c2c(-c3ccccc3)c3cc(Cl)ccc3[nH]c2=O)CC1` as the compound, how does the “hERG current change (%, negative = inhibition) at 10uM” value read?
Its value is -11.4%.

`COC(=O)c1cc(NC(=O)c2cccc(F)c2)cc(C(=O)OC)c1` was tested. Which “hERG current change (%, negative = inhibition) at 10uM” value did it give?
Its value is 5.98%.

`O=c1[nH]c(CSc2nnc(COc3ccccc3)n2-c2ccccc2)nc2ccccc12` was tested. Which “hERG current change (%, negative = inhibition) at 10uM” value did it give?
Its value is -4.92%.

`O=C(NCc1ccccn1)c1ccccc1OCc1ccc(Cl)cc1Cl` was tested. Which “hERG current change (%, negative = inhibition) at 10uM” value did it give?
Its value is -1.04%.

For `O=C(NCCO)/C(=C/c1ccc(Br)cc1)NC(=O)c1cccs1`, which “hERG current change (%, negative = inhibition) at 10uM” value is on record?
The value was -14%.

Which “hERG current change (%, negative = inhibition) at 10uM” value does the source give for `Cc1ccc(C(=O)c2coc3ccc(O)c(CN(C)C)c23)cc1.Cl` here?
The value was -54.7%.

With `Cc1ccc(Oc2ccccc2NC(=O)CN2C(=O)NC3(CCCC3)C2=O)cc1` as the compound, how does the “hERG current change (%, negative = inhibition) at 10uM” value read?
Its value is 11%.

Which “hERG current change (%, negative = inhibition) at 10uM” value does the source give for `CN(C)CCSc1nc(-c2ccccc2)nc2c1CCCC2` here?
Its value is -51.3%.

For `CCOc1ccccc1N(C(=O)c1ccccc1Cl)C1=NC(C)(C)CS1`, which “hERG current change (%, negative = inhibition) at 10uM” value is on record?
The value was -2.51%.

For `O=C(CSc1nnc(-c2ccccn2)n1-c1ccccc1)Nc1ccc2c(c1)OCO2`, which “hERG current change (%, negative = inhibition) at 10uM” value is on record?
Its value is 1.81%.

Which “hERG current change (%, negative = inhibition) at 10uM” value does the source give for `CCN(CCCNC(=O)CN1C(=O)COc2ccccc21)c1cccc(C)c1` here?
The value was -11.3%.

With `CCCCCc1cc(=O)oc2c(C(CCN(CC)CC)c3cc(OC)c(OC)c(OC)c3)c(OC)cc(OC)c12` (stereo not shown) as the compound, how does the “hERG current change (%, negative = inhibition) at 10uM” value read?
Its value is -38.2%.

`CCO[C@H]1OC(C(=O)N2CCCCCCC2)=C[C@@H](c2ccc(C(F)(F)F)cc2)[C@@H]1CCCO` was tested. Which “hERG current change (%, negative = inhibition) at 10uM” value did it give?
The value was -50.5%.

`COc1ccccc1NS(=O)(=O)c1cccc(NC(=O)c2ccc3ccccc3n2)c1` was tested. Which “hERG current change (%, negative = inhibition) at 10uM” value did it give?
The value was 3.05%.

`COc1ccc(C(=O)Nc2ccc(Cl)cc2C(=O)NCCO)cc1` was tested. Which “hERG current change (%, negative = inhibition) at 10uM” value did it give?
The value was -53.8%.

With `CCOc1ccccc1CN1CCC(N2CCC(C(=O)NC3CC3)CC2)CC1` as the compound, how does the “hERG current change (%, negative = inhibition) at 10uM” value read?
The value was 1.53%.

With `Cc1ccc(C(=O)N/C(=C\c2ccc(-c3ccc(Br)cc3)o2)C(=O)NCCCN(C)C)cc1` as the compound, how does the “hERG current change (%, negative = inhibition) at 10uM” value read?
Its value is -80.3%.

For `Fc1ccc(C2c3[nH]c4ccccc4c3CCN2CCCn2cccn2)cc1` (stereo not shown), which “hERG current change (%, negative = inhibition) at 10uM” value is on record?
Its value is -70.1%.

`Cc1ccc(C(=O)O/N=C\c2ccc(N3CCCCC3)c([N+](=O)[O-])c2)cc1` was tested. Which “hERG current change (%, negative = inhibition) at 10uM” value did it give?
Its value is 12.8%.

`CN(C)C(=O)CSc1nc(-c2ccccc2)nc2c1CCCC2` was tested. Which “hERG current change (%, negative = inhibition) at 10uM” value did it give?
The value was -5.09%.

For `O=C(O)c1ccccc1NC(c1ccccc1)c1ccc(Cl)cc1` (stereo not shown), which “hERG current change (%, negative = inhibition) at 10uM” value is on record?
The value was 19.8%.

With `Cc1cc(S(=O)(=O)NC(C)C)ccc1OCC(=O)N1CCN(Cc2ccc3c(c2)OCO3)CC1` as the compound, how does the “hERG current change (%, negative = inhibition) at 10uM” value read?
Its value is -27.6%.

With `CCOC(=O)c1cnc2ccc(OC)cc2c1Nc1ccc(N2CCN(C)CC2)cc1` as the compound, how does the “hERG current change (%, negative = inhibition) at 10uM” value read?
Its value is -18.2%.

`COc1cc2c(cc1OC)C1=C(C#N)CCC(=O)N1CC2` was tested. Which “hERG current change (%, negative = inhibition) at 10uM” value did it give?
The value was 5.55%.

`CC(=O)N1CCCC(N2CCN(c3cccc(C(F)(F)F)c3)CC2)C1` (stereo not shown) was tested. Which “hERG current change (%, negative = inhibition) at 10uM” value did it give?
The value was -3.73%.

`COc1ccc(C(CNC(=O)c2cccc(S(=O)(=O)N(C)c3ccccc3)c2)N2CCCC2)cc1` (stereo not shown) was tested. Which “hERG current change (%, negative = inhibition) at 10uM” value did it give?
Its value is -60.2%.

With `O=C(CN1CCCCCC1)Nc1c(Cl)cc(Cl)cc1Cl` as the compound, how does the “hERG current change (%, negative = inhibition) at 10uM” value read?
The value was -5.28%.

`CSC1=C(C#N)C(c2ccccc2Cl)C2=C(N1)c1ccccc1C2=O` (stereo not shown) was tested. Which “hERG current change (%, negative = inhibition) at 10uM” value did it give?
The value was 6.44%.

How did the “hERG current change (%, negative = inhibition) at 10uM” value turn out when `CCc1ccc2[nH]c(=O)c(CN(CCCN3CCOCC3)C(=O)Nc3ccc(Cl)cc3)cc2c1` was run?
The value was -65.6%.

With `COc1cc(/C=N/Nc2ccc([N+](=O)[O-])cc2S(=O)(=O)N2CCOCC2)cc(OC)c1OC` as the compound, how does the “hERG current change (%, negative = inhibition) at 10uM” value read?
The value was -3.33%.

With `CCCc1nnc(NC(=O)c2cc(OC)cc(OC)c2)s1` as the compound, how does the “hERG current change (%, negative = inhibition) at 10uM” value read?
The value was -4.25%.

Which “hERG current change (%, negative = inhibition) at 10uM” value does the source give for `CC1CCN(c2ccc3nnc(CCC(=O)N4CCN(c5ccccc5F)CC4)n3n2)CC1` here?
The value was -62.6%.

Which “hERG current change (%, negative = inhibition) at 10uM” value does the source give for `Cc1ccc2cc(CCNC(=O)c3ccco3)c(=O)[nH]c2c1` here?
The value was -13.6%.

`COc1cccc(CN2CCN(C(=O)Nc3ccc([N+](=O)[O-])cc3)CC2)c1` was tested. Which “hERG current change (%, negative = inhibition) at 10uM” value did it give?
Its value is -57.2%.

For `O=C(/C=C/c1cccc([N+](=O)[O-])c1)N1CCN(S(=O)(=O)c2cccs2)CC1`, which “hERG current change (%, negative = inhibition) at 10uM” value is on record?
Its value is -62.2%.

For `COc1ccc2c(c1)c(=O)c(C(=O)c1ccc(F)cc1)cn2CC(=O)Nc1ccc(F)cc1`, which “hERG current change (%, negative = inhibition) at 10uM” value is on record?
The value was -5.61%.

With `OCCN=C1CCCc2c1[nH]c1ccc(Cl)cc21` as the compound, how does the “hERG current change (%, negative = inhibition) at 10uM” value read?
Its value is -18%.

For `O=C(CSc1nc2ccccc2s1)NCCOc1ccc(Cl)cc1`, which “hERG current change (%, negative = inhibition) at 10uM” value is on record?
The value was -3.32%.
